40 molecules from PubChem BioAssay (NCI) can be followed below.

About 83,000 compounds went through this panel and 20% of them were active in at least one assay; those are over-represented in the sample as a whole.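 For each line, cells grew in 96-well plates with the test compound present at a single concentration for 48 hours.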 Active and inactive are the calls of the source. Rule for the calls: active = growth percent below 10; inactive = the rest.

This experiment has as its system COLO 205 colon. In words: NCI-60 one-dose screen, 48 h (100 = growth as untreated, 0 = no growth, -100 = all killed). The note with it: 10 µM unless noted.
Turning to `COc1ccc(/C=C(/C(=O)N2CCCCC2)c2cc(OC)c(OC)c(OC)c2)cc1`, the growth was -14.6% (active).
The figure for `COc1ccc(OC)c(Cn2cc3c(c2)-c2oncc2CC3)c1` is 35.8% (inactive).
Turning to `COc1ccc(CN2C(=O)/C(=C\C(=O)c3ccc(OCCN4CCCCC4)cc3)c3ccccc32)cc1`, the growth was 76.7% (inactive).
The figure for `COc1ccc(/C=C2\SC(=O)N(Cc3cc(=O)oc4ccc(OC)cc34)C2=O)cc1` is 111% (inactive); for `O=c1oc2ccc3ccccc3c2cc1-c1ccnc2[nH]c(=S)[nH]c(=O)c12` it is 111% (inactive); for `O=C(O)c1occ(Cl)c1Cl` it is 114% (inactive).
The figure for `COc1ccc(Cn2cc3c(c2-c2ccccc2)CCc2cnoc2-3)cc1OC` is 8.16% (active).
The figure for `CCCCN(CCCC)CC(O)CN(CC)CC` (stereo not given) is 99.3% (inactive).
On to `O=C(/C=C/c1c[nH]c2ccccc12)c1cc2ccccc2o1`, for which the growth was 130% (inactive).
The result for `COc1ccc2sc(-n3nc4nc5n(c(=O)c4c3N)-c3ccccc3Sc3ccccc3-5)nc2c1` reads 64.7% (inactive).
The result for `CCOC(=O)NNc1[nH]c(-c2ccc(OC)cc2)cc1C#N` reads 14.5% (inactive); that for `COc1ccc(-c2cn3ccnc3c(-c3ccc4ncn(C5CCCCC5)c4c3)n2)cc1`, -8.01% (active).
The result for `CCOC(=O)C1=NN(c2ccccc2)C2=NC(=O)/C(=C\c3cn(-c4ccccc4)nc3-c3cc4ccccc4o3)C(=O)N12` reads 109% (inactive); that for `O=C(/C=C1\C(=O)N(Cc2ccc([N+](=O)[O-])cc2)c2ccccc21)c1ccc(OCCN2CCCCC2)cc1`, -49.5% (active).
`NNC(=S)N1N=C(c2cc3ccccc3o2)CC1c1c[nH]c2ccccc12` (stereo not given): the growth is 52.2% (inactive).
The figure for `O=C(/C=C1\C(=O)N(Cc2ccccc2)c2ccccc21)c1ccc(OCCN2CCCCC2)cc1` is -34% (active); for `COc1ccc(CN2C(=O)/C(=C\C(=O)c3ccc(OCCN4CCCC4)cc3)c3ccccc32)cc1` it is 83.9% (inactive); for `C[C@@H](c1ccc2c(c1)[nH]c1ccc(Cl)cc12)c1nc2ccccc2[nH]1` it is 123% (inactive).
The figure for `c1ccc(-c2cn3ccnc3c(-c3ccc4ncn(C5CCCCC5)c4c3)n2)cc1` is 79.3% (inactive); for `C[C@@H](c1ccc2c(c1)[nH]c1ccc(Cl)cc12)c1nc2ccc(Cl)cc2[nH]1` it is 116% (inactive); for `COc1cc(CNC(=O)CCCC/C=C/C(C)C)ccc1OCc1nnc(Nc2ccccc2F)o1` it is 104% (inactive).
The result for `Cc1c(CN(C)C)cc(C(C)C)cc1C(C)C` reads 131% (inactive).
As to `O=S(=O)(O)c1ccc2c(c1)Sc1cc(S(=O)(=O)O)ccc1O2`, the growth was 111% (inactive).
The result for `COc1ccc(Cn2cc3c(c2-c2ccccc2)CCc2cnoc2-3)cc1N` reads -24.7% (active); that for `COc1ccc(/C=C(/C(=O)N2CCN(c3ccc(C)cc3)CC2)c2cc(OC)c(OC)c(OC)c2)cc1N`, -43.9% (active); that for `C=CCN(C)C`, 121% (inactive).
For the molecule `CCNc1nnc(COc2ccc(CNC(=O)CCCC/C=C/C(C)C)cc2OC)o1`, the growth was 110% (inactive).
The figure for `COc1ccc2oc(=O)cc(CN3C(=O)S/C(=C\c4ccc(Cl)cc4)C3=O)c2c1` is 136% (inactive).
Turning to `CC(C)OC(=O)Nn1cnc2ccccc21`, the growth is 130% (inactive).
The figure for `COc1ccc(Cn2cc3c(c2-c2ccc(OC)cc2)CCc2cnoc2-3)cc1` is -32.4% (active); for `COc1cc(Cn2ccc3c2-c2oncc2CC3)cc(OC)c1` it is 26.1% (inactive).
Consider `COc1cccc(Cn2cc3c(c2)-c2oncc2CC3)c1`, for which the growth was 9.83% (active).
The figure for `COc1ccc(C2=C/C(=C\c3ccc(Cl)cc3)C(=O)NN2C(=S)NN)cc1` is 114% (inactive); for `COc1ccc(Cn2cc3c(c2)-c2oncc2CC3)cc1OC` it is -18.2% (active); for `COc1ccccc1Nc1nnc(COc2ccc(CNC(=O)CCCC/C=C/C(C)C)cc2OC)o1` it is 125% (inactive).
The figure for `N=c1c2c(=O)n3c(nc2nc2sc4ccc(Cl)cc4n12)-c1ccccc1Sc1ccccc1-3` is 11.9% (inactive); for `CCCC(=O)NNc1[nH]c(-c2cc(OC)c(OC)c(OC)c2)cc1C(=O)OCC` it is 34.3% (inactive).
The figure for `COc1ccc(Cn2cc3c(c2-c2ccc(O)cc2)CCc2cnoc2-3)cc1` is -17.6% (active); for `COc1ccc(OC)c(Cn2cc3c(c2-c2ccccc2)CCc2cnoc2-3)c1` it is 35.9% (inactive).
Take `CCCCCCCCCCCCCCCCCC1=NCCN1CS(=O)(=O)O`: the growth was 29.2% (inactive).
